Publication PMC5540273 (PLoS ONE, 2017)

The compounds below were run on ZAP70. Settings: concentration: 1 μM, replicates: in singlicate; n = 1.
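Note: KINOMEscan kinase panel screen.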

Structure (SMILES) | %Inh
CN1CCN(Cc2cccc(-c3ccc4c(Nc5ccc(Oc6ccccc6)cc5)ccnc4c3)c2)CC1 [GW578342] | 14%
O=C(Nc1ccccc1F)NC1CCN(c2ccnc(Nc3ccc(F)cc3)n2)CC1 [GSK1379800] | 47%
Cl.c1ccc(-c2ccc3c(Nc4ccc5[nH]ncc5c4)ccnc3c2)nc1 [GW440137] | 24%
CCn1c(-c2nonc2N)nc2c(C#CC(C)(C)O)nc(OC[C@H](N)c3ccccc3)cc21 [GSK943949] | 0%
O=C(Nc1cccc(-c2nn3ccccc3c2-c2ccnc(Nc3cccc(C(F)(F)F)c3)n2)c1)c1c(F)cccc1F [GSK292658] | 0%
Cn1cc(-c2ccc3c(c2)CCN3C(=O)Cc2cccc(F)c2)c2c(N)ncnc21 [GSK2603358] | 55%
COc1cc(Nc2nccc(N3CCC(NC(=O)c4cc5ccccc5s4)C3)n2)cc(OC)c1OC (stereo not shown) [GSK1379760] | 0%
COCCOCCOc1cc2ncc3c4ccc(C#N)cc4[nH]c3c2cc1OC | 0%
Cl.Cl.NCC(NC(=O)c1cc(-c2ccccc2)c(-c2ccnc3[nH]ccc23)s1)c1ccccc1 (stereo not shown) [GSK1321561] | 0%
COc1cc(Nc2nccc(-c3c(-c4cccc(NC(=O)c5c(F)cccc5F)c4)nn4ncccc34)n2)cc(OC)c1OC [GSK327238] | 0%
CN(C)S(=O)(=O)c1cc(-c2ccc3nccc(-c4cccc(S(N)(=O)=O)c4)c3c2)cnc1N [GSK1669921] | 4%
Cl.Cl.NCC(NCc1ccc(-c2ccnc3[nH]ccc23)s1)c1ccccc1 (stereo not shown) [GSK1321565] | 0%
Cc1ccc(S(=O)(=O)Nc2ccc(Nc3nccc(Nc4cccc5[nH]ncc45)n3)cc2)cc1 [GSK581271] | 0%
CC(=O)Nc1nc2cnc(Nc3cc(NC(=O)c4cccc(C5(C#N)CC5)c4Cl)ccc3C)nc2s1 | 0%
CNC(=O)c1ccccc1Nc1nc(Nc2ccc(N3CCOCC3)cc2)ncc1Cl.Cl [GSK1576028] | 6%
Cc1ccc(C(=O)N2CC[C@@H](O)C2)cc1-n1c(C)cc(OCc2ccc(F)cc2F)c(Br)c1=O | 0%
COc1ccc(Nc2nccc(N3CCC(NC(=O)Nc4cccc(OC)c4)C3)n2)cc1 (stereo not shown) [GSK1379742] | 3%
Cl.Cl.NCC(C(=O)Nc1cc(Br)c(-c2ccnc3[nH]ccc23)s1)c1ccccc1 (stereo not shown) [GSK1269851] | 0%
Oc1cc(Nc2ccnc3cc(I)ccc23)ccc1F [GW552771] | 0%

Structure (SMILES) | %Inh
COc1ccc(Nc2nccc(NCCNC(=O)c3cc4ccccc4s3)n2)cc1 [GSK1379896] | 0%
CCS(=O)(=O)c1ccc(OC)c(Nc2nccc(-c3c(-c4cccc(NC(=O)c5c(F)cccc5F)c4)nn4ncccc34)n2)c1 [GSK326180] | 46%
COc1cccc(C(=O)Nc2cccc(Oc3ccc4nc(NC(=O)C5CC5)cn4n3)c2)c1 | 0%
CN(C)Cc1ccc(-c2ccc3c(Nc4ccc(Oc5ccccn5)cc4)ccnc3c2)o1 [GW567148] | 0%
Clc1ccc(-c2nn3ncccc3c2-c2ccnc(Nc3ccc4c(c3)OCCO4)n2)cc1 [GW829116] | 0%
Cl.c1ccc(-c2ccc3c(Nc4ccc5[nH]ccc5c4)ccnc3c2)nc1 [GW440138] | 49%
Fc1ccc(-c2ncn(C3CCNCC3)c2-c2ccnc(Oc3ccc(-c4ccccc4)cc3)n2)cc1 [SB-245391] | 24%
O=C(Nc1cccc(Oc2ccc3nc(NC(=O)C4CC4)cn3n2)c1)c1ccccc1C(F)(F)F | 0%
COc1cccc(C2=C(Nc3ccc(Cl)c(C(=O)O)c3)C(=O)NC2=O)c1 [SB-390769] | 5%
Cc1ccc(C(=O)Nc2ccc(Nc3ccnc4cc(-c5nccs5)ccc34)cc2O)cc1.Cl [GW494702] | 33%
Cc1ccc(C)c(NC(=O)NC2CCN(c3ccnc(Nc4ccc(F)cc4)n3)C2)c1 (stereo not shown) [GSK1379720] | 0%
COc1ccc(-c2coc3ccc(-c4nnc(SCc5ccc(OC)c(C(F)(F)F)c5)o4)cc23)cc1 | 0%
COc1cc(Nc2ncc3c(C)nc(-c4cc5ccccc5[nH]4)n3n2)cc(OC)c1OC [GW869516] | 0%
O=C(NC1CCN(c2ccnc(Nc3ccc(F)cc3)n2)C1)c1cc2ccccc2s1 (stereo not shown) [GSK1379716] | 0%
Cn1cc(-c2ccc3c(c2)CCN3C(=O)Cc2cccc(Cl)c2)c2c(N)ncnc21 [GSK2606590] | 0%
COC(=O)Nc1nc2ccc(Oc3ccc(NC(=O)Nc4cc(C(F)(F)F)ccc4F)cc3)cc2n1C.Cl [GW692089] | 0%
O=C(O)C(F)(F)F.O=C(O)C(F)(F)F.O=c1[nH]ccc2nc(N[C@@H]3CCCNC3)nc(Nc3ccc(S(=O)(=O)N4CCOCC4)cc3)c12 [GSK2177277] | 71%
CCn1c(-c2nonc2N)nc2c(C#CC(C)(C)O)ncc(OCCCCN)c21.O=C(O)C(F)(F)F.O=C(O)C(F)(F)F [GSK507274] | 0%
